This is a sample that favours compounds with a hit; in the whole collection about 11% have one here.
G9a block – blocks human histone lysine methyltransferase G9a. 8.8% of 350,000 active. Potency, µM (series often up to 102 µM), most hits filed as inhibitors. Q96KQ7. G9a H3K9 monomethylation, AlphaScreen, 2 h; note: nearly all actives have a fitted effect of over 75% in size
Target sequence (Q96KQ7 913-1193 limits assumed): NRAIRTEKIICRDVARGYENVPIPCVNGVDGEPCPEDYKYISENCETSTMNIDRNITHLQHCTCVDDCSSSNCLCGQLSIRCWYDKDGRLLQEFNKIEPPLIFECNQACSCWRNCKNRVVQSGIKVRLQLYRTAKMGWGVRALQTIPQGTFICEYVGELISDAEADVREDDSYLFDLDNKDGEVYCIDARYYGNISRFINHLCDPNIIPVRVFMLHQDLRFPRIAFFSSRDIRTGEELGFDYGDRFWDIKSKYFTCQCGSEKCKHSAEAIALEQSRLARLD
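G9a (20 nM) preincubated 15 min RT with compounds, then 500 nM biotinylated H3K9 peptide and 20 uM SAM added; 2 h RT reaction. Monomethyl-H3K9 product detected by AlphaScreen with anti-H3K9me1 antibody, streptavidin donor and anti-rabbit IgG acceptor beads.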
Tau fibril ThT – inhibitors of human tau fibril formation, thioflavin T binding. P10636. recombinant tau K18 P301L, heparin-induced fibrillization, ThT fluorescence. Potency, µM (titrated, usually from 57.4 µM), most hits filed as inhibitors. 2.1% of 270,000 active; note: nearly all actives have a fitted effect of over 55% in size
Target sequence (P10636 561-689 P618L limits assumed): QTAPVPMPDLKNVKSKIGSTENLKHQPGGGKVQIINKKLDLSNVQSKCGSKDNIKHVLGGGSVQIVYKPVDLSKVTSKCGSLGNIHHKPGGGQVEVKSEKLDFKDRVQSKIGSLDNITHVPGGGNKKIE
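Fibril formation assay: tau K18 P301L at 15 uM with trace Alexa 594 label, heparin inducer 20 uM, pH 7 sodium acetate buffer, 37 C for 6 hr; endpoint ThT signal.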
FBPA coupling cs – inhibits coupling enzyme system, counter-screen for aldolase hits; AID 2472; activity change, negative = inhibition, % at 58.2 µM, hits read low; coupling enzyme system counterscreen, AmpLite Red fluorescence; 0.67% of 290,000 active; in the data active = activity change below about -30%
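Coupling enzymes only (glyceraldehyde-3-phosphate) + compound, at 57.5 uM final, 10 min RT; add substrate/coupling/AmpLite Red mix, 20 min RT; fluorescence ex 525/em 598 nm. Actives flag coupling-system interference.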
Tau fluor counter – counter-screen for tau fibril formation inhibitors; AID 1463; 0.93% of 280,000 active; Potency, µM (doses to about 57.7 µM); tau K18 P301L Alexa594 fluorescence, heparin fibrillization; note: nearly all actives have a fitted effect of over 55% in size
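Human tau K18 P301L (15 uM unlabeled, 0.24 uM Alexa 594-labeled) in 100 mM sodium acetate pH 7 with 20 uM heparin, 6 hr at 37 C. ThT 30 uM added, 1 hr ambient; Alexa 594 FP and total fluorescence read at 555/632 nm.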
Sfp inh – blocks B. subtilis Sfp PPTase activity; AID 1490; 3.5% of 310,000 active; Potency, µM, hits mostly inhibitors; Biochemical Sfp PPTase activity, qHTS; Q9F4F7;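 note: the enzyme is Sfp with the accession as filed and its product quenches rhodamine fluorescence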
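Fluorescence-quenching assay: 15 nM Sfp-PPTase preincubated 15 min at room temperature with compound, then 5 uM rhodamine-CoA and 12.5 uM BHQ-2-labelled YbbR peptide added. Fluorescence (ex 525/em 598 nm) read at start and after 30 min; difference gives rate.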
Tau FP inhib – inhibitors of human tau fibril formation; AID 1468; K18 P301L tau heparin fibrillization, Alexa594 FP, 6 h; P10636; Potency, µM (highest dose often 57.7 µM), most hits filed as inhibitors; 0.39% of 280,000 active; note: nearly all actives have a fitted effect of over 55% in size
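Heparin (20 uM) drove fibril formation of recombinant tau K18 P301L, 15 uM unlabeled with 0.24 uM Alexa 594 label, for 6 hr at 37 C in 100 mM sodium acetate pH 7. Fluorescence polarization (555/632 nm) read 1 hr after 30 uM ThT.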
Large screens that a line does not name were inactive. Unless noted, calls come from the whole dose curve; as a rule, active = well fitted curve in the direction sought with a large enough effect; inconclusive = small, poorly fitted or top-dose-only effect, or another doubt; inactive = no such curve, though single readings can be large; an effect the other way counts as inactive or inconclusive.

Cc1cccc(NC(=O)CSc2nc(-c3cccs3)cc(C(F)(F)F)c2C#N)c1	none (no result: FBPA coupling cs, Sfp inh)
Cc1ccc2nsnc2c1NC(=O)COc1ccccc1F	G9a block 56µM
Cc1cccc(Nc2nnc(SCC3CCCCO3)s2)c1 (centres undefined)	G9a block 10µM, Tau fluor counter inconclusive
CCCc1noc(-c2ccc(N3CCCCC3)c([N+](=O)[O-])c2)n1	none (no result: FBPA coupling cs, Sfp inh)
CNc1ccccc(-c2ccc3cc4c(cc3n2)OCO4)c1=O	Tau fibril ThT 5µM, Tau fluor counter inconclusive, Sfp inh inconclusive
COc1ccc(CCN2C(=O)c3[nH]nc(-c4ccccc4O)c3C2c2ccccc2)cc1 (centres undefined)	Tau fluor counter inconclusive (no result: FBPA coupling cs, Sfp inh)
CN(C)CCCNC(=S)N(CCN(C)C)Cc1cc2cc3c(cc2[nH]c1=O)OCCO3	G9a block inconclusive (no result: Tau fibril ThT, Tau fluor counter, Tau FP inhib)
COc1ccc(/C(C)=N/NC(=O)c2nnn(-c3nonc3N)c2-c2cccs2)cc1	none (no result: Tau fibril ThT, FBPA coupling cs, Tau fluor counter, Tau FP inhib)
Cc1c(OCC(=O)NC2CCN(Cc3ccccc3)CC2)ccc2c3c(c(=O)oc12)CCC3	none (no result: Tau fibril ThT, FBPA coupling cs, Tau fluor counter, Tau FP inhib)
COCCNC(=O)C(=O)NNS(=O)(=O)c1ccc2ccccc2c1	G9a block 40µM
COc1ccc(OC)c(-n2c(=S)[nH]c3cc(C(=O)NCCCN4CCCC4=O)ccc3c2=O)c1	G9a block 28µM, Sfp inh inconclusive
CCN(CCCNC(=O)c1c(C)cc(=O)oc1C)c1cccc(C)c1	G9a block 13µM
Cc1nnsc1NC(=O)OCC(C)(C)C	G9a block 50µM
COc1ccc(C(C)=O)cc1COC(=O)CCNS(=O)(=O)c1ccc(C)cc1	G9a block 50µM (no result: Tau fibril ThT, FBPA coupling cs, Tau fluor counter, Sfp inh, Tau FP inhib)
CCc1ccc(OCC(O)CN2CCN(c3ccccn3)CC2)cc1 (centres undefined)	none (no result: G9a block, Tau fibril ThT, Tau fluor counter, Tau FP inhib)
Cc1ccc(NC(=O)Nc2ccc3snnc3c2)cc1C	Tau fluor counter inconclusive, Tau FP inhib inconclusive (no result: FBPA coupling cs, Sfp inh)
COc1cccc(C(=O)NCCS(=O)(=O)N2CC(C)CC(C)C2)c1 (centres undefined)	G9a block 25µM (no result: Tau fibril ThT, FBPA coupling cs, Tau fluor counter, Sfp inh, Tau FP inhib)
CC(O)CNCCCOc1ccccc1OCc1ccccc1 (centres undefined)	G9a block 13µM
COCC(=O)NC1(c2nnnn2CCOC(=O)Nc2ccc(Cl)cc2)CCCCC1	none
Cc1cccc(NC(=S)NC2CCCC2)n1	Sfp inh 10µM
COc1ccc(NC(=S)N(Cc2ccc(Cl)cc2)Cc2ccc(C(=O)O)cc2)cc1Cl	G9a block inconclusive, Sfp inh 50µM
Cc1ccc2c(c1)C(c1ccccc1)N(C(=O)c1ccc(S(=O)(=O)N3CCCC3)cc1)CC(=O)N2 (centres undefined)	none (no result: FBPA coupling cs, Sfp inh)
CCOC(=O)c1c(C)nc(C)c(C(=O)OCC)c1-c1ccco1	G9a block 32µM
Clc1cc2c(c(CSc3nc4ccccc4n4cccc34)c1)OCOC2	G9a block 45µM
COc1ccccc1NC(=O)C1=C(C)Nc2nc3ccccc3n2C1c1cccc(OC)c1OC (centres undefined)	Tau fluor counter inconclusive (no result: FBPA coupling cs, Sfp inh)
CCSc1nn(CC(=O)Nc2ccc(C(=O)OC)cc2)c(N)c1S(=O)(=O)c1ccc(C)cc1	Tau fluor counter inconclusive, Tau FP inhib 25µM (no result: FBPA coupling cs, Sfp inh)
N#Cc1c2nc3ccccc3nc2n2cc(NC(=O)c3ccc(F)cc3)ccc12	G9a block 3.2µM, Sfp inh inconclusive
CC(C)c1ccc(S(=O)(=O)c2nnn3c2nc(N2CCCCC2)c2sccc23)cc1	none (no result: FBPA coupling cs, Sfp inh)
O=C1N=C(N2CCN(c3cccc4ccccc34)CC2)S/C1=C/c1cccs1	none
COc1ccc(C(=O)NCCCN2CCOCC2)cc1OC	none
CCN1CCOC(CC(=O)Nc2cccc([N+](=O)[O-])c2)C1=O (centres undefined)	G9a block 7.9µM, Tau fibril ThT inconclusive, Tau fluor counter inconclusive, Sfp inh inconclusive
CCNc1ncc2nc(-c3ccc(OC)cc3)c(=O)n(CCC#N)c2n1	none (no result: Tau fibril ThT, Tau fluor counter, Tau FP inhib)
CNC(=S)NCc1ccc2[nH]c3c(c2c1)CCCC3	G9a block 40µM, Tau fibril ThT inconclusive, Tau fluor counter inconclusive, Sfp inh inconclusive
CC(=O)NC(=S)NNC(=O)COc1ccc([N+](=O)[O-])cc1	G9a block 8.91µM
CN(C(=O)C1CCN(S(=O)(=O)c2cccs2)CC1)C1CCCCC1	none
CC1=Nc2cc(C(=O)O)ccc2Sc2ccc(C)cc21	none
